Assay outcomes: PubChem BioAssay, several laboratories
BJeLR viability – BJeLR cell viability loss | actives 0.17% (n = 300,000) | AID 1554 | BJeLR (HRASV12) viability, CellTiter-Glo ATP luminescence, 48 h | inhibition, % (test concentration not listed); in the data active means inhibition above about 50%; inconclusive means no clear call, values can overlap the other calls
BoNT-F LC inh – BoNT F light chain protease inhibition; Multiplex microsphere protease cleavage assay, flow cytometry; inhibition, % at 10 µM; actives 0.22% (n = 360,000); AID 588497; in the data active means inhibition above about 35%, passing the limit was not always enough; inconclusive means no clear call, values can overlap the other calls; further: plate controls were buffer without enzyme for full effect and enzyme alone for no effect
Anthrax LF prot – inhibitors of Bacillus anthracis lethal factor protease. P15917. actives 0.12% (n = 360,000). inhibition, % at 10 µM. multiplex microsphere protease cleavage assay, LF. AID 588501; further: plate controls were buffer without enzyme for full effect and enzyme alone for no effect
Target sequence (P15917 whole entry, looked up): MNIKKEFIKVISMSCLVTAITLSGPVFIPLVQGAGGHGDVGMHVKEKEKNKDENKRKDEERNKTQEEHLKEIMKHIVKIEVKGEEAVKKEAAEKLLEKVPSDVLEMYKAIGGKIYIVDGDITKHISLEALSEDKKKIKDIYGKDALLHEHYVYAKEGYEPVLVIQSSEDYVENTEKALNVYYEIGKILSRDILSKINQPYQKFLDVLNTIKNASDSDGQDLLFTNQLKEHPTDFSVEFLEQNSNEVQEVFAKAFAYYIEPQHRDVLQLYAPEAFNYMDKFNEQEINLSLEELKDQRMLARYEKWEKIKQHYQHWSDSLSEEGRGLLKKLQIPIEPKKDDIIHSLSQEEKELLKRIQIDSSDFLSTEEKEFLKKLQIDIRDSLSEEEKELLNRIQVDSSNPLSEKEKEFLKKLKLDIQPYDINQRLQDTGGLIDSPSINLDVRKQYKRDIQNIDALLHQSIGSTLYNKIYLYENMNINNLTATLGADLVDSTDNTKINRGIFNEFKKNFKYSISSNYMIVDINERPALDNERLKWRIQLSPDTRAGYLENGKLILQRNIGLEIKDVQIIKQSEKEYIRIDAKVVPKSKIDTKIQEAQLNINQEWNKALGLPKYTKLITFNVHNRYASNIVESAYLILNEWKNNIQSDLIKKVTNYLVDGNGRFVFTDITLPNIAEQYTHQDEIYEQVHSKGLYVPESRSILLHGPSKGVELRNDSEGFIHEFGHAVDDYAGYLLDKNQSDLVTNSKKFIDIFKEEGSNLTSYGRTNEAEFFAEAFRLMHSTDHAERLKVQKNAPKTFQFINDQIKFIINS
Autofluor counter – counter-screen for toxin protease inhibitors: compound fluorescence | compound autofluorescence counterscreen, microsphere flow cytometry; stronger effect = higher value | fluorescence intensity (concentration not given with the values) | actives 3.1% (n = 360,000) | AID 624483; in the data active means fluorescence intensity above about 16000; inconclusive means no clear call, values can overlap the other calls
Vc quorum ag – inducers of Vibrio cholerae quorum light production without autoinducers; AID 588436; V. cholerae BH1578 lux reporter, luminescence, 6 h; actives 0.16% (n = 350,000); activation, % at 18.7 µM; in the data active means activation mostly above about 9.7%, no sharp cut-off; inconclusive means no clear call, values can overlap the other calls; inactive means mostly below about 3.7%
BoNT A protease – inhibitors of Botulinum neurotoxin A light chain protease | multiplex microsphere protease substrate cleavage, flow cytometry | inhibition, % at 10 µM | AID 588499 | actives 0.17% (n = 360,000); further: plate controls were buffer without enzyme for full effect and enzyme alone for no effect
Numbers without * were called inactive; i = inactive; ? = inconclusive; · = no result shown. A selection: hits, their analogues and other compounds. The true share with any hit is near 3.7%. Unless noted, no stated cut-off is given here; in the data, active means inhibition above about 30%; inconclusive means no clear call, values can overlap the other calls; inactive means below that.

SMILES	BJeLR viability	BoNT-F LC inh	Anthrax LF prot	Autofluor counter	Vc quorum ag	BoNT A protease
O=C(c1cc(C2CCCCN2S(=O)(=O)Cc2ccccc2)on1)N1CCOCC1 (stereo not drawn)	·	-2	0	2915	i	0
Cc1ccc(/C(N)=N/OC(=O)Cc2cccs2)cc1	-9	-2	-2	23460*	-6	-1
COc1ccc(N2CCN(C(=O)c3ccc(-n4nc(C)cc4C)cc3)CC2)cc1	-1	-8	-3	25032*	-2	-4
C=CCN(C(=O)Nc1ccc(F)cc1)C1CC(=O)N(c2ccc(OC)cc2)C1=O (stereo not drawn)	·	3	-6	21431*	0	4
O=C(NCCN1CCN(c2ccccc2Cl)CC1)Nc1ccccc1	-3	-17	-8	3547	i	-2
CCCCCc1c(-c2ccc(OC)cc2)ncn1CCc1ccccc1OC	·	-4	4	5984	·	0
CC(=O)Nc1cccc(-c2ccnc3c2CC(C(=O)NCc2cccs2)O3)c1 (stereo not drawn)	·	-3	0	3784	0	0
O=C(C1CCN(S(=O)(=O)N2CCOCC2)CC1)N1CCC2(CC1)OCCO2	-5	5	-2	22049*	0	2
CCC(C)(C(=O)NC1CCCCC1)N(C(=O)CNC(C)=O)c1c(C)n(C)n(-c2ccccc2)c1=O (stereo not drawn)	7	-6	-3	3852	i	1
CCOC(=O)c1c(N)sc2c(O)c(Br)ccc12	-12	-2	-2	20732*	0	0
Cn1nc(C(F)(F)F)c(C(=O)Nc2ccc(Cl)cc2)c1Cl	-1	-5	2	?	·	?
COc1ccc(-c2oc3ncnc(N)c3c2-c2ccccc2)cc1	-5	4	1	21630*	i	3
COc1ccc(/C=C/C(=O)OCC(=O)N2c3ccccc3CC2C)c(OC)c1 (stereo not drawn)	·	7	-10	4386	0	-1
CCOC(=O)c1c(-c2ccccc2)csc1NC(=O)c1ccc(S(=O)(=O)N2CC(C)OC(C)C2)cc1 (stereo not drawn)	-10	-1	-1	23061*	2	2
O=C(Nc1ccccc1C(=O)O)c1cc(S(=O)(=O)N2CCCCCC2)ccc1Cl	-18	-5	8	3038	i	0
CCc1ccccc1NC(=O)C(Cc1cccc(OC)c1OC)c1nn[nH]n1 (stereo not drawn)	-10	4	-1	15651	12	2
C=CCN1C(=O)C(CC(=O)Nc2ccc(OC)cc2)N(Cc2ccco2)C1=S (stereo not drawn)	-1	-1	1	22980*	-2	?
COCCNC(=O)C1CCCN(Cc2ccccc2-c2ccccc2)CC1 (stereo not drawn)	·	0	2	3793	i	0
COc1cc(NC(=O)Cn2c(-c3cncs3)nc3ccccc32)cc(OC)c1OC	-9	2	-2	21248*	i	?
O=C(Nc1ccc(Cl)cc1)c1ccc2nsnc2c1	0	-8	0	4349	0	-1
COc1ccc(NC(=O)c2sc3nc(Cc4ccccc4)cc(C(F)(F)F)c3c2N)cc1OC	10	-7	2	2000	0	2
CC1(C(=O)NC(=S)N(Cc2ccccc2)c2ccccn2)CC1(Cl)Cl (stereo not drawn)	11	-13	0	2700	0	-1
CCCCC(CCC(=O)Nc1nccs1)C(=O)O (stereo not drawn)	-2	0	-2	20150*	1	?
COc1ccc(-c2nc3ccc(C(=O)NCC(OC)OC)cc3nc2-c2ccc(OC)c(OC)c2)cc1OC	-10	-2	5	3509	i	2
COc1cccc(C(=O)NCc2ccc(N3CCN(C(=O)OC(C)(C)C)CC3)cc2)c1	4	2	-1	20260*	6	1
SMILES	BJeLR viability	BoNT-F LC inh	Anthrax LF prot	Autofluor counter	Vc quorum ag	BoNT A protease
COc1cc(C)nc(Oc2ccc(OCc3ccccc3)nn2)n1	0	-7	-4	4837	4	1
COc1cccc2cc(C(=O)C3=C(O)C(=O)N(CCN(C)C)C3c3ccc(Cl)cc3)oc12 (stereo not drawn)	2	?	30*	3918	i	?
COc1ccc(CN2C(=O)c3cccnc3C2Nc2ccc(OC)c(Cl)c2)cc1 (stereo not drawn)	2	2	0	22056*	i	?
c1ccc(N(c2ccccc2)c2nc(-n3ccnc3)nc(-n3ccnc3)n2)cc1	3	-3	-3	2985	i	-1
CCCn1c(O)c(N=NC(=O)CNC(=O)Cc2ccc(OC)cc2)c2ccccc21	-6	-8	-4	4202	439*	1
COc1ccccc1CC(=O)Nc1ccc(-c2noc(COc3ccc(Cl)c(C)c3)n2)cc1	1	4	0	21393*	-1	?
CCOC(=O)COn1c(=O)c(-c2ccccc2)[n+]([O-])c2ccccc21	-10	31	30*	3611	i	2
CCn1c(SCC(=O)NC2CCCCC2)nnc1-c1cccs1	10	3	-17	20887*	i	4
CCS(=O)(=O)NCc1ccc2c(c1)cc(C)n2C	-11	-116	-72	4442	0	10
CCC(=O)c1ccc(N2CCCC2)c(F)c1	-2	0	-1	3495	1	1
CC(=O)C1=C(O)C(=CC=Cc2ccccc2)OC1=O	·	-4	-4	3897	1	0
CCN(CC)CCOc1ncnc2c1oc1ccccc12	7	5	0	19366*	i	?
O=C1NC[C@H](CCCCN2CCN(CCc3ccc(O)cc3)C(=O)C2=O)N(CCc2ccc(O)cc2)C1=O	·	-13	-6	5952	·	-1
Cc1ccc(C)c(S(=O)(=O)NCc2ccc(C(=O)N3CCN(C)CC3)cc2)c1	-2	0	-1	16472*	i	?
Cc1nc(SCC(=O)c2ccc(Cl)cc2)c([N+](=O)[O-])[nH]1	8	-8	-2	24383*	i	?
CC(C)c1cc(C(N)=O)c(NC(=O)C2CCC2)s1	-12	4	0	21955*	i	1
COc1ccc(C(=O)N2CCC2(C)C(=O)NC(C)C)c(OC)c1 (stereo not drawn)	·	0	2	3799	-4	0
CCN(C(=O)c1ccc(NC(=O)C2CCCCC2C(=O)O)cc1)c1ccccc1 (stereo not drawn)	·	-5	-2	3796	i	0
COc1nc(Nc2ccc(O)cc2)nc(OC(C(F)(F)F)C(F)(F)F)n1	-3	-7	-5	16552*	-2	-1
O=C(CCCC(=O)OCC(=O)c1ccc(F)cc1)Nc1cc(C(F)(F)F)ccc1Cl	-4	-6	-2	20642*	-2	?
COCCNC(=O)Cn1nc(-c2ccccc2OC)ccc1=O	14	0	-3	22415*	-1	2
O=C(Nc1ccccc1)NC1(C(=O)NCc2ccc3c(c2)OCO3)CCCCC1	5	2	-1	22677*	i	1
CCc1cccc(C)c1NC(=O)COC(=O)Cc1ccccc1	·	-14	-1	3881	i	0
Cc1ccc(Nc2nc(N)nc(CN3CCN(c4ccccc4F)CC3)n2)cc1	-12	-4	-5	3836	-4	-1
O=C(c1cc(C2CC2)nn1-c1ccccc1)N1CCN(S(=O)(=O)c2ccccc2F)CC1	·	-10	2	2756	i	0
